# Assay results published in PubChem BioAssay AID651636 (Sanford-Burnham Center for Chemical Genomics, 2012).
# Out of some 360,000 compounds screened, about 3,000 (0.83%) were called active. The full list was thinned out, with actives kept by preference. Values without a mark were called inactive. Rule as the data show it: active = inhibition above about 38%; inactive = the rest.
# Target: G-protein coupled receptor 183 (Homo sapiens) (UniProt P32249)
# Assay: blockers of oxysterol-driven EBI2 arrestin signaling – cell-based, luminescence, 7a,25-OHC stimulation, uHTS, primary screen (AID 651636);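 also: enzyme fragment complementation signal reports receptor beta-arrestin coupling in cells; 0% = agonist plus DMSO wells and 100% = wells without agonist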
# Settings: EBI2 beta-arrestin recruitment, 7a,25-OHC stimulated, at 5 µM, active compounds read high
# G-protein coupled receptor 183 (Homo sapiens), sequence (P32249 whole entry, looked up, the tested form may be a part): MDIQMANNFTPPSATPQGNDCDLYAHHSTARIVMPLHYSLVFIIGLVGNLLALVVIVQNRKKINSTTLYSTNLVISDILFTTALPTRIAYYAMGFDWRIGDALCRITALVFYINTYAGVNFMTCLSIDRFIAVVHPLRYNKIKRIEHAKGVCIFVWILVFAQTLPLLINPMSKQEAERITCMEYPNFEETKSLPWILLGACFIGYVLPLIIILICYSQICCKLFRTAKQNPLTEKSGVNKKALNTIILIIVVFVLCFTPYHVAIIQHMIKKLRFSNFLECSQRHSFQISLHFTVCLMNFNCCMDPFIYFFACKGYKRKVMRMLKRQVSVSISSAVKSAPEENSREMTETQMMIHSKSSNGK
row,Compound,inhibition
1,CCC(=O)Nc1ccccc1C(=O)N1CCN(Cc2ccccc2)CC1,-10.6%
2,O=C(Cc1ccccc1)N1CCN(S(=O)(=O)c2ccc([N+](=O)[O-])cc2)CC1,-5.46%
3,CCNC(=O)NC(=O)C(C)OC(=O)c1cc(S(=O)(=O)N2CCCCCC2)ccc1OC (stereo not given),-0.223%
4,Cc1ccc(CN2CC(C(=O)N3CCN(S(=O)(=O)c4ccccc4)CC3)CC2=O)cc1 (stereo not given),3.15%
5,COc1cccc(NC(=O)Cn2c3ccccc3c3nc4n(c(=O)c32)CCS4)c1,62% (active)
6,CCOC(=O)/C(=N\Nc1ccccc1Cl)N(C)C1CCS(=O)(=O)C1 (stereo not given),1.11%
7,O=C(COc1nsnc1N1CCOCC1)Nc1ccccc1Cl,-1.57%
8,Nc1[nH][nH]c(=O)c1N=Nc1ccc2c(c1)OCO2,-4.76%
9,CCN(Cc1ccncc1)C(=O)c1cccc(S(=O)(=O)N2CCOCC2)c1,-5.08%
10,CC1=C/C(=N\OS(=O)(=O)c2ccccc2)C=CC1=O,-17.6%
11,COc1ccccc1-c1cc2nc(NCc3cccc(Cl)c3)ccn2n1,4.55%
12,CCNC(=S)N1CCC(c2nc3cc(C)c(C)cc3[nH]2)CC1,-8.84%
13,O=C(NC(CC(=O)N1CCN(c2ccccc2)CC1)c1ccccc1)c1ccccc1Cl (stereo not given),11.4%
14,COC(=O)c1ccc(COC(=O)c2cnc(Cl)c(Cl)c2)cc1,4.66%
15,O=C(NCc1ccc(Cl)cc1)c1cc2c(nc3sccn32)s1,12.5%
16,CCCCC/C=C/C1=CC(=O)C[C@H](c2ccc(Cl)cc2)C1,4.95%
17,Cc1ccc(S(=O)(=O)NCCNC(C)c2ccc(Br)cc2)cc1 (stereo not given),43.7% (active)
18,Nc1nc(SCC(=O)NN(c2ccccc2)c2ccccc2)n[nH]1,-1.98%
19,CCOc1ccc(C(C)=O)cc1COC(=O)CNC(=O)c1cccs1,4.34%
20,Cc1ccccc1N1CCN(C(=O)c2cccnc2)CC1,-10.5%

row,Compound,inhibition
1,Cc1[nH]c(=O)c(C(=O)/C=C/c2ccccc2)c2c1CCCC2,-9.45%
2,COc1cccc(-c2ccc(SCC(=O)N3CCN(c4ccccc4)CC3)nn2)c1,11.8%
3,Cc1cccc2cc3c(N)c(C(=O)N4CCCc5ccccc54)sc3nc12,76.1% (active)
4,Cc1cccc(N(CC(=O)Nc2ccc(-c3nc4ccc(C)cc4s3)cc2)S(C)(=O)=O)c1,9.99%
5,O=S(=O)(NCCOc1cccc2cccnc12)c1ccc(F)cc1,0.785%
6,CCOc1ccccc1N1CCN(C(=O)c2ccc3[nH]c(C)c(C)c3c2)CC1,18.2%
7,Cc1ccc(S(=O)(=O)N2CCN(C(=O)CSc3cc(C)ccc3C)CC2)c(C)c1,64.3% (active)
8,CCS(=O)(=O)N1CCN(C(=O)c2cccs2)CC1,-10.3%
9,CCN1CCN(C(=O)CSc2ccc(C)cc2)CC1,70.3% (active)
10,Cc1ccc(C)c(NC(=O)CN(C)C(=O)COc2ccc3ccccc3c2)c1,27.2%
11,CCC1SC(CC)C(=O)N(CC(=O)NC2CCCCC2)C1=O (stereo not given),-0.813%
12,C/C(=N/NC(=O)CN1CCN(S(=O)(=O)c2ccc(Br)cc2)CC1)c1ccncc1,6.8%
13,CN(O)C(=S)c1ccccc1,43% (active)
14,COc1ccccc1N1CCN(C(=O)c2cc(=O)c3cc(C)cc(C)c3o2)CC1,72.9% (active)
15,Cc1[nH]c2c(C(=O)N3CCCC(CCC(=O)NCc4ccccc4F)C3)cccc2c1C (stereo not given),2.8%
16,CCN(CC(=O)NCc1cccs1)C(=O)c1ccccc1F,0.894%
17,CO[C@@H]1CN(C)C(=O)c2cc(NC(=O)C3CC3)ccc2OC[C@H](C)N(C(=O)CN2CCOCC2)C[C@@H]1C,-1.87%
18,CC(=O)c1ccc(S(=O)(=O)N2CCC(Oc3ccc(-n4cnnn4)cc3)CC2)cc1,2.61%
19,COC(=O)C[C@H]1C=C[C@@H](NS(=O)(=O)c2ccc(C)cc2)[C@@H](CO)O1,-0.992%
20,O=C(C1CCN(S(=O)(=O)c2cnc[nH]2)CC1)N1CCN(Cc2ccc3c(c2)OCO3)CC1,-0.0388%
